Test results: ChEMBL document CHEMBL3988442, “University of Dundee, Small-Polar-MMV Screening Library” (2021)

Each compound was assayed against T1, Aspartate--tRNA(Asp/Asn) ligase (Mycobacterium tuberculosis (strain ATCC 25618 / H37Rv)) (UniProt P9WFW3) (assay: Assay for Asp RNA synthetase-1 from Mycobacterium tuberculosis). Conditions: 30 µM.
T1 sequence (whole entry): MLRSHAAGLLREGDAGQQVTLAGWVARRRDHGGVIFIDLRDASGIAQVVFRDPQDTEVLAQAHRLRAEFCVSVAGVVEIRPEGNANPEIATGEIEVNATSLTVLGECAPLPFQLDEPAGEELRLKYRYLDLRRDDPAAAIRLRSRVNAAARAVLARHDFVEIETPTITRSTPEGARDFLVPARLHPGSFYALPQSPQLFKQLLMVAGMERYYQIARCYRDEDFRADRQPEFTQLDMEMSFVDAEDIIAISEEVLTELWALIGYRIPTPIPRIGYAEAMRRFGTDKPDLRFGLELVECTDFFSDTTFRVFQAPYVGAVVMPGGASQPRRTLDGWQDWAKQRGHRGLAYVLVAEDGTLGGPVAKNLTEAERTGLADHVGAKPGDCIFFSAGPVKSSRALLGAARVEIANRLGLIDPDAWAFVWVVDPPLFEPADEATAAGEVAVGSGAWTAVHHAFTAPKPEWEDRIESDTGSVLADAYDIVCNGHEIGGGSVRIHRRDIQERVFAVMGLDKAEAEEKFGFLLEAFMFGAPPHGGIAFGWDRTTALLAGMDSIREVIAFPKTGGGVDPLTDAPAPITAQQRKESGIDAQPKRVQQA
Type: functional
Set-up: scale not given: direction of the effect not stated beside the values
For `Cn1cc(CN2CCCC23CCN(C(=O)c2cccn2C)CC3)cn1`, the Percent Effect was -4.47%. `Cc1nocc1C(=O)N1CCc2c(CN(C)C(C)C)n[nH]c2C1` showed a Percent Effect of 0.866%. With `Cc1nn(C)c(C)c1C1CCCN1Cc1cccc(C(N)=O)c1` (stereo unspecified) the Percent Effect was -1.14%. Compound `Fc1ccccc1Cc1noc(CN2CCCC(CN3CCCC3)C2)n1` (stereo unspecified) has a Percent Effect of -0.254%. For `Cc1cc(C)n(CC2CCCCN2CCCS(N)(=O)=O)n1` (stereo unspecified), the Percent Effect was -7.33%. With `COCC(=O)N1CCC[C@]2(C(=O)N(C)C)CN(c3ccccn3)C[C@@H]2C1` the Percent Effect was -2.71%. In the case of `O=C(c1ccc2c(c1)OCO2)N1CCN(c2cnccn2)CC1`, the Percent Effect is reported as -4.12%. For `CN(CC(=O)Nc1ccc(Br)cn1)C(=O)Cc1ccc(O)cc1`, the Percent Effect was -5.92%. Compound `Cc1cc(C(=O)NCC2COCc3c(C)nnn3C2)no1` (stereo unspecified) has a Percent Effect of 2.38%. In the case of `O=C(COC[C@H]1CC[C@H]2[C@H](CCN2c2ncccn2)O1)N1CCCC1`, the Percent Effect is reported as -2.51%. `Cc1cnn(CC2CN(CC(=O)NCc3ccccn3)CCO2)c1` (stereo unspecified) gave a Percent Effect of -8.24%. In the case of `Cc1cccc(NC(=O)CNC(=O)Cn2ncc(Cl)c(Cl)c2=O)c1C`, the Percent Effect is reported as 9.53%. `Cc1csc(N2CCCN(C(=O)C(C(C)C)n3cncn3)CC2)n1` (stereo unspecified) was tested, and the Percent Effect was -2.24%. For `O=C1CC(N(C(=O)c2ccc3c(c2)CCC3)C2CC2)C(=O)N1` (stereo unspecified), the Percent Effect was 0.714%. In the case of `CNS(=O)(=O)Cc1ccc(CNC(=O)Nc2cccnc2)cc1`, the Percent Effect is reported as -0.514%. Compound `Cn1ccnc1CN1CCN(CC(O)c2cccc(F)c2)CC1` (stereo unspecified) has a Percent Effect of 1.53%. `CCOC(=O)c1sc(NC(=O)CN(C)S(C)(=O)=O)c(C#N)c1C` was tested, and the Percent Effect was -4.94%. Work on `O=C(c1cc(C2CC2)on1)N1CC[C@]2(C[C@H](Oc3cccnc3)CO2)C1` yielded a Percent Effect of 6.67%. `CC(=O)c1cc(CC(=O)NCc2ccc(F)cc2)cs1` gave a Percent Effect of 1.48%. Work on `COC(=O)CC(c1cnn(C)c1)c1oc(C)cc(=O)c1O` (stereo unspecified) yielded a Percent Effect of -0.166%. Compound `CN(C)C(C(=O)N1CCCC1)c1ccccc1F` (stereo unspecified) has a Percent Effect of 3.9%.

Each compound was assayed against Shiga toxin 2 (Escherichia coli O157:H7) (UniProt P09385+P09386) (assay: E. coli 0.157:H7 Shiga Toxin SOP - stx2 screening assay). Conditions: 30 µM.
Type: functional
Set-up: scale not given: direction of the effect not stated beside the values
`COc1cccc(CNCc2nnc3n2CC(C(F)(F)F)CC3)c1` (stereo unspecified) showed a Percent Effect of -19.1%. Compound `NC(=O)C1CN(C(=O)Nc2ccccc2-c2cccs2)CCO1` (stereo unspecified) has a Percent Effect of -14.7%. With `Cc1nc(N2CCCC2)nc2c1CCN(Cc1ccco1)CC2` the Percent Effect was -55.7%. For `Cc1occc1C(=O)N1CCO[C@H]2[C@@H](Oc3ccccn3)CC[C@@H]21`, the Percent Effect was -16.2%. `Cc1nccc(CN2CC[C@H](Oc3cccc(F)c3)[C@@](C)(O)C2)n1` was tested, and the Percent Effect was -25.4%. Compound `CC(C)OCc1ccc(CNC(=O)CC(F)(F)F)cc1` has a Percent Effect of 12.4%. `Cc1nc(CN2CCCC(NCCOc3ccccc3)C2)no1` (stereo unspecified) gave a Percent Effect of -0.215%. With `Cc1ccc(C)n1-c1ccc(C(=O)NCCNc2ncccn2)cc1` the Percent Effect was 7.86%. `CCNC(=O)c1nc2c(s1)CCCN2S(C)(=O)=O` gave a Percent Effect of -17.3%. `CC(C)Oc1cccc(C(=O)C2CCCN(C(=O)c3ncn[nH]3)C2)c1` (stereo unspecified) showed a Percent Effect of -0.343%. Work on `CN(C)C(=O)[C@H]1C[C@@H]2CN(S(=O)(=O)Cc3ccccc3)C[C@H]1O2` yielded a Percent Effect of -3.49%. `CC(NC(=O)NCCCc1n[nH]c(N)c1C#N)c1ccccc1` (stereo unspecified) showed a Percent Effect of -17.6%. `COCCN(Cc1ccc(F)cc1Cl)C(=O)c1ccncc1` gave a Percent Effect of 12%. Compound `O=C(CCSc1ccc(F)cc1)NS(=O)(=O)c1ccc2c(c1)OCCO2` has a Percent Effect of -1.47%. In the case of `CN(C)C(=O)CO[C@@H]1CC[C@H]2[C@H]1OCCN2C(=O)C1CCOCC1`, the Percent Effect is reported as -10.1%. `Cn1cc(N2CCC3(CCN(Cc4nccs4)C3)C2=O)cn1` (stereo unspecified) was tested, and the Percent Effect was -2.2%. Work on `CCn1cnnc1CNC(=O)N1CCN(c2cccs2)CC1` yielded a Percent Effect of -43.6%. With `CC1CCN(CCCNS(=O)(=O)c2cccc(F)c2)CC1` the Percent Effect was -61.6%. Work on `CC(=O)N1CCCN(CC(C)(O)c2cccc(C(F)(F)F)c2)CC1` (stereo unspecified) yielded a Percent Effect of -32.4%. With `Cn1cc(CN2CCCC23CCN(C(=O)c2cccn2C)CC3)cn1` the Percent Effect was -10.8%. `Cc1nocc1C(=O)N1CCc2c(CN(C)C(C)C)n[nH]c2C1` gave a Percent Effect of 3.98%. `Cc1nn(C)c(C)c1C1CCCN1Cc1cccc(C(N)=O)c1` (stereo unspecified) gave a Percent Effect of -1.22%. Compound `Fc1ccccc1Cc1noc(CN2CCCC(CN3CCCC3)C2)n1` (stereo unspecified) has a Percent Effect of 11.5%. `Cc1cc(C)n(CC2CCCCN2CCCS(N)(=O)=O)n1` (stereo unspecified) gave a Percent Effect of -48%. With `COCC(=O)N1CCC[C@]2(C(=O)N(C)C)CN(c3ccccn3)C[C@@H]2C1` the Percent Effect was -6.93%. In the case of `O=C(c1ccc2c(c1)OCO2)N1CCN(c2cnccn2)CC1`, the Percent Effect is reported as -14.6%. `CN(CC(=O)Nc1ccc(Br)cn1)C(=O)Cc1ccc(O)cc1` was tested, and the Percent Effect was 17.8%. `Cc1cc(C(=O)NCC2COCc3c(C)nnn3C2)no1` (stereo unspecified) gave a Percent Effect of -17.1%. `O=C(COC[C@H]1CC[C@H]2[C@H](CCN2c2ncccn2)O1)N1CCCC1` was tested, and the Percent Effect was -24.1%. In the case of `Cc1cnn(CC2CN(CC(=O)NCc3ccccn3)CCO2)c1` (stereo unspecified), the Percent Effect is reported as -5.07%. `Cc1cccc(NC(=O)CNC(=O)Cn2ncc(Cl)c(Cl)c2=O)c1C` gave a Percent Effect of -21.2%. Compound `Cc1csc(N2CCCN(C(=O)C(C(C)C)n3cncn3)CC2)n1` (stereo unspecified) has a Percent Effect of 15.4%. For `O=C1CC(N(C(=O)c2ccc3c(c2)CCC3)C2CC2)C(=O)N1` (stereo unspecified), the Percent Effect was 6.53%. `CNS(=O)(=O)Cc1ccc(CNC(=O)Nc2cccnc2)cc1` was tested, and the Percent Effect was -38.8%. Compound `Cn1ccnc1CN1CCN(CC(O)c2cccc(F)c2)CC1` (stereo unspecified) has a Percent Effect of 14%. `CCOC(=O)c1sc(NC(=O)CN(C)S(C)(=O)=O)c(C#N)c1C` was tested, and the Percent Effect was 2.91%. `O=C(c1cc(C2CC2)on1)N1CC[C@]2(C[C@H](Oc3cccnc3)CO2)C1` was tested, and the Percent Effect was 7.42%. `CC(=O)c1cc(CC(=O)NCc2ccc(F)cc2)cs1` showed a Percent Effect of -11.3%. `COC(=O)CC(c1cnn(C)c1)c1oc(C)cc(=O)c1O` (stereo unspecified) gave a Percent Effect of -13.2%. In the case of `CN(C)C(C(=O)N1CCCC1)c1ccccc1F` (stereo unspecified), the Percent Effect is reported as -23.9%.
